Assay [1] is described as follows: kinase inhibitors against Plasmodium liver-stage infection, cell-based, known kinase inhibitor set, luminescence, hepatoma host viability (AID 624392).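 Further: infected cells incubated roughly two days before readout.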 As to conditions: Plasmodium liver stage in hepatoma cells, luciferase luminescence, concentration not given here; liver cell % of control: measured here: host liver cell viability; parasite % of control: stronger effect = lower value.

The nature of assay [2]: modulators of glucocorticoid suppression of NF-kB, cell-based, luciferase, IL-1B stimulus, dexamethasone (AID 624486).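 On percent of negative control (+Dex): 100% = mean signal of vehicle control wells on the plate.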 Particulars: NF-kB luciferase reporter, IL-1B + dexamethasone, luminescence; percent of negative control (+Dex): actives lie on both sides, concentration not given here; z-score: measured here: IL-1B alone, no Dex. For orientation: Reporter assays use an easily measured gene product as a stand-in for the process of interest.

Assay [3] deals with Cellular tumor antigen p53 (Homo sapiens) (UniProt P04637). Briefly: kinase inhibitors altering GFP-p53 stability in HPV16-positive cells, imaging, known kinase inhibitor set, EGFP/DsRed ratio (AID 1053116).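 Further: cells exposed to compounds for 24 h at 37 °C before reading.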 As to conditions: stronger effect = higher value; EGFP object count: measured here: GFP-p53 positive objects count.
A short description of assay [4]: IRF3 reporter activation in THP-1 macrophages, cell-based, PMA-stimulated THP-1, luminescence (AID 1053176). Particulars: PMA-differentiated THP-1, IRF3 reporter luminescence; stronger effect = higher value.

The structures appear in SMILES notation. Active and inactive are the calls of the source. How the calls were made is not given here.

Cellular tumor antigen p53 (Homo sapiens), sequence (P04637 whole entry, looked up): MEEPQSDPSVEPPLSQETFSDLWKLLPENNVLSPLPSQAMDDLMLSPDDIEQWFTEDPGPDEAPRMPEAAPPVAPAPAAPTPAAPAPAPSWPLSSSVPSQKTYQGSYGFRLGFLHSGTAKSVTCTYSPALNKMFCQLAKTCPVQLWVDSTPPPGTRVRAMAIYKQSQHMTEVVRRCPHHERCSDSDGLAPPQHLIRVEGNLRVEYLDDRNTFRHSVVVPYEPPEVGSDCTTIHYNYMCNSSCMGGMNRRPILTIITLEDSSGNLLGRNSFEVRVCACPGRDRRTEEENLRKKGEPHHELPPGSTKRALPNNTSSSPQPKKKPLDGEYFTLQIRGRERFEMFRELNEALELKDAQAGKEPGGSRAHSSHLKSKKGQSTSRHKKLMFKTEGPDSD

With `Cn1cc(C2=C(c3cn(C)c4cc(C(N)=O)ccc34)C(=O)NC2=O)c2ccccc21`, in assay [1], the liver cell % of control was 96.9% and the parasite % of control is 59.1% (inactive). For the same molecule, in assay [2], the percent of negative control (+Dex) was 95% (inactive) and the z-score was -0.22. For the same molecule, in assay [3], the EGFP object count was determined as 56.5 and the EGFP/DsRed ratio was 0.829 (active). Further, the fraction signal in assay [4] is -0.0005 (inactive).

`Cn1cc(C2=C(c3cn(CCCO)c4ccccc34)C(=O)NC2=O)c2ccccc21`: in assay [1], the liver cell % of control was 101% and the parasite % of control was 33.3% (inactive). In assay [2], the percent of negative control (+Dex) is 115% (inactive) and the z-score was -0.1. In assay [3], the EGFP object count is 9.5 and the EGFP/DsRed ratio is 0.221 (inactive). The fraction signal in assay [4] is 0.0055 (inactive).

For the molecule `Cn1cc(C2=C(c3c4n(c5ccccc35)CCCC4)C(=O)NC2=O)c2ccccc21`, in assay [1], the liver cell % of control stood at 77.8% and the parasite % of control is 85.7% (inactive). Moreover, in assay [2], the percent of negative control (+Dex) was 100% (inactive) and the z-score came to 0.55. For the same molecule, in assay [3], the EGFP object count turned out to be 5.5 and the EGFP/DsRed ratio was 0.0663 (inactive). Further, in assay [4], the fraction signal is 0.0055 (inactive).

`Cn1cc(C2=C(c3ccc4ccccc4c3)C(=O)NC2=O)c2ccccc21`: in assay [1], the liver cell % of control stood at 105% and the parasite % of control was 53.6% (inactive). Moreover, in assay [2], the percent of negative control (+Dex) is 94% (inactive) and the z-score is -0.025. Moreover, in assay [3], the EGFP object count came out at 3 and the EGFP/DsRed ratio is 0.0576 (inactive). In addition, the fraction signal in assay [4] is -0.001 (inactive).

For the molecule `Cn1c(=O)c(Cc2ccc(F)cc2F)cc2cnc(NC3CCOCC3)nc21`, in assay [1], the liver cell % of control amounted to 103% and the parasite % of control is 54.9% (inactive). Also, in assay [2], the percent of negative control (+Dex) is 98.5% (inactive) and the z-score was found to be 0.48. For the same molecule, in assay [3], the EGFP object count was 3 and the EGFP/DsRed ratio is 0.139 (inactive). The fraction signal in assay [4] is -0.0055 (inactive).

Regarding `Cn1cc(C2=C(c3c4n(c5ccccc35)CCCCC4)C(=O)NC2=O)c2ccccc21`, in assay [1], the liver cell % of control turned out to be 80.1% and the parasite % of control was 66.1% (inactive). Besides, in assay [2], the percent of negative control (+Dex) is 100% (inactive) and the z-score was -0.31. Also, in assay [3], the EGFP object count was 7 and the EGFP/DsRed ratio is 0.223 (inactive). Also, the fraction signal in assay [4] was -0.005 (inactive).

As to `CC(Cn1ncnn1)Nc1ncc2cc(Oc3ccc(F)cc3F)c(=O)n(C)c2n1` (stereo not given), in assay [1], the liver cell % of control is 111% and the parasite % of control is 71.1% (inactive). Also, in assay [2], the percent of negative control (+Dex) was 101% (inactive) and the z-score is 0.455. In addition, in assay [3], the EGFP object count was determined as 1.5 and the EGFP/DsRed ratio is 0.0437 (inactive). In addition, in assay [4], the fraction signal is -0.003 (inactive).

`Cn1cc(C2=C(c3cccc(NCC(O)CO)c3)C(=O)NC2=O)c2cc(Cl)ccc21` (stereo not given): in assay [1], the liver cell % of control turned out to be 134% and the parasite % of control is 44.5% (inactive). In addition, in assay [2], the percent of negative control (+Dex) is 140% (active) and the z-score is -1.56. In assay [3], the EGFP object count was found to be 15 and the EGFP/DsRed ratio was 0.196 (inactive). In assay [4], the fraction signal is -0.0005 (inactive).

Regarding `Cc1[nH]nc2c1N=C(c1ccccc1F)c1cc(C#N)ccc1N2`, in assay [1], the liver cell % of control amounted to 96.8% and the parasite % of control is 68.4% (inactive). Also, in assay [2], the percent of negative control (+Dex) is 157% (active) and the z-score is 0.015. Also, in assay [3], the EGFP object count stood at 99.5 and the EGFP/DsRed ratio was 0.814 (active). The fraction signal in assay [4] is 0.0055 (inactive).

As for `Nc1c(C(=O)c2cccc(CCS(N)(=O)=O)c2)cnn1-c1ccc(F)cc1`, in assay [1], the liver cell % of control is 92.4% and the parasite % of control was 53.8% (inactive). In assay [2], the percent of negative control (+Dex) was 105% (inactive) and the z-score turned out to be 0.275. In assay [3], the EGFP object count was 2 and the EGFP/DsRed ratio was 0.0563 (inactive). Further, in assay [4], the fraction signal is 0.0055 (inactive).

On to `CCNC(=O)C1CCCN2C(=O)CCC(NC(=O)C(Cc3ccc(OP(=O)(O)O)cc3)NC(C)=O)C(=O)N12` (stereo not given), for which, in assay [1], the liver cell % of control came to 95% and the parasite % of control is 44.7% (inactive). Further, in assay [2], the percent of negative control (+Dex) is 102% (inactive) and the z-score is 0.145. In assay [3], the EGFP object count came to 6 and the EGFP/DsRed ratio is 0.215 (inactive). The fraction signal in assay [4] was -0.0005 (inactive).

`COc1cccc(F)c1C(=O)c1cnc(NC2CCN(S(C)(=O)=O)CC2)nc1N`: in assay [1], the liver cell % of control was found to be 93.1% and the parasite % of control was 512% (inactive). Besides, in assay [2], the percent of negative control (+Dex) was 116% (inactive) and the z-score turned out to be 2.08. Also, in assay [3], the EGFP object count came out at 3.5 and the EGFP/DsRed ratio is 0.124 (inactive). In addition, the fraction signal in assay [4] was -0.018 (inactive).

Turning to `Cn1cc(C2=C(c3cn(C)c4ccc(N)cc34)C(=O)NC2=O)c2ccccc21`, in assay [1], the liver cell % of control worked out at 95.1% and the parasite % of control was 36.7% (inactive). Besides, in assay [2], the percent of negative control (+Dex) is 98% (inactive) and the z-score is 0.385. Moreover, in assay [3], the EGFP object count amounted to 11 and the EGFP/DsRed ratio is 0.25 (inactive). Also, the fraction signal in assay [4] was -0.0115 (inactive).

Turning to `Cn1cc(C2=C(c3cn(CCCN=C(N)N)c4ccccc34)C(=O)NC2=O)c2ccccc21`, in assay [1], the liver cell % of control was 110% and the parasite % of control was 44.7% (inactive). Further, in assay [2], the percent of negative control (+Dex) was 101% (inactive) and the z-score was 0.295. Also, in assay [3], the EGFP object count amounted to 7.5 and the EGFP/DsRed ratio was 0.202 (inactive). Moreover, in assay [4], the fraction signal was -0.005 (inactive).

As to `CN(C)CC#Cc1cccc(C(=O)c2cnn(-c3ccc(F)cc3)c2N)c1`, in assay [1], the liver cell % of control amounted to 101% and the parasite % of control is 74.8% (inactive). In assay [2], the percent of negative control (+Dex) was 109% (inactive) and the z-score was determined as 1.23. For the same molecule, in assay [3], the EGFP object count was 3 and the EGFP/DsRed ratio is 0.0589 (inactive). Further, the fraction signal in assay [4] is -0.001 (inactive).

`Nc1c(C(=O)c2cccc(-c3cccnc3)c2)cnn1-c1ccc(F)cc1`: in assay [1], the liver cell % of control worked out at 219% and the parasite % of control is 7.92% (inactive). Further, in assay [2], the percent of negative control (+Dex) is 111% (inactive) and the z-score amounted to 0.475. In assay [3], the EGFP object count stood at 3 and the EGFP/DsRed ratio is 0.0451 (inactive). Moreover, the fraction signal in assay [4] is -0.005 (inactive).

Regarding `Cn1cc(C2=C(c3cn(C)c4ccc(Cl)cc34)C(=O)NC2=O)c2ccccc21`, in assay [1], the liver cell % of control is 77% and the parasite % of control is 33.5% (inactive). Besides, in assay [2], the percent of negative control (+Dex) is 114% (inactive) and the z-score was -1.06. In assay [3], the EGFP object count amounted to 156 and the EGFP/DsRed ratio was 0.929 (active). For the same molecule, the fraction signal in assay [4] was -0.0075 (inactive).

For `Cc1[nH]nc2c1N=C(c1ccccc1F)c1cc(C(N)=O)ccc1N2`, in assay [1], the liver cell % of control stood at 91.5% and the parasite % of control is 76.9% (inactive). Besides, in assay [2], the percent of negative control (+Dex) was 110% (inactive) and the z-score amounted to 0.59. In assay [3], the EGFP object count was 54.5 and the EGFP/DsRed ratio was 0.555 (active). Also, the fraction signal in assay [4] is -0.005 (inactive).

Consider `CN1CCN(CCc2cccc(C(=O)c3cnn(-c4ccc(F)cc4)c3N)c2)CC1`, for which, in assay [1], the liver cell % of control was 112% and the parasite % of control was 51.1% (inactive). Further, in assay [2], the percent of negative control (+Dex) is 96.5% (inactive) and the z-score turned out to be 1.1. In assay [3], the EGFP object count amounted to 5 and the EGFP/DsRed ratio was 0.187 (inactive). In addition, the fraction signal in assay [4] is 0.0015 (inactive).

`Cc1ccc(C)c(C2=C(c3cn(C)c4ccccc34)C(=O)NC2=O)c1`: in assay [1], the liver cell % of control turned out to be 166% and the parasite % of control was 33% (inactive). For the same molecule, in assay [2], the percent of negative control (+Dex) is 102% (inactive) and the z-score is -1.65. In assay [3], the EGFP object count worked out at 33.5 and the EGFP/DsRed ratio was 0.361 (inactive). For the same molecule, the fraction signal in assay [4] is 0.0035 (inactive).

Values taken from PubChem BioAssay.
